Source: PubChem (National Center for Advancing Translational Sciences (NCATS))
The sample as a whole holds a higher share of hits than the screen did.
CHX counter: counter-screen hit for Shiga toxin inhibitors, cycloheximide; AID 2314; cell reporter, cycloheximide protein synthesis inhibition counterscreen; max response, %; 300,000 compounds, 12% hits; in the data active = max response mostly above about 13%, no sharp cut-off; inactive = mostly below about 14%; also: read at 38.3 µM for the half of the compounds with a filed dose; 0% is about no effect
Shiga toxin inh: blocks Shiga toxin action in Vero cells; Vero cells, Shiga toxin protein synthesis inhibition reporter; inhibition, % at 38.7 µM; 290,000 compounds, 9.2% hits; in the data active = inhibition mostly above about 28%, no sharp cut-off; inactive = mostly below about 43%; also: 0% is about no effect
AmpC inh no detg: blocks E. coli AmpC beta-lactamase in detergent-free assay | AID 485341 | Potency, µM (doses to about 57.1 µM), without a hit: at the highest dose activity change, negative = inhibition, hits mostly inhibitors | P00811 | 330,000 compounds, 0.52% hits | AmpC nitrocefin hydrolysis, absorbance 480 nm, 0.0001% Triton;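 also: potency is read from the fitted curve at half-maximal effect; plate controls were no compound for no effect and no enzyme for full effect; nearly all actives have a fitted effect of over 20% in size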
Target sequence (P00811 whole entry, looked up): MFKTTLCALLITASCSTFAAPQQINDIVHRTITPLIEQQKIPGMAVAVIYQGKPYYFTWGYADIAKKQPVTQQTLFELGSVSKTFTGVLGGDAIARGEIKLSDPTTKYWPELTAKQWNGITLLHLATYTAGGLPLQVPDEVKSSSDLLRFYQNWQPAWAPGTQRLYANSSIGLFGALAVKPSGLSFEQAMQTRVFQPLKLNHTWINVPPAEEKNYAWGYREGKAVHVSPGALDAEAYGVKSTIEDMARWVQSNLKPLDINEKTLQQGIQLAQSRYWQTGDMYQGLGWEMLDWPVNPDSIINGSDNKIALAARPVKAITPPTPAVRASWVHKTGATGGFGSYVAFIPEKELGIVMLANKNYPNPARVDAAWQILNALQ
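20 mM phosphate pH 7.0 + 0.01% (detergent screen) or 0.0001% Triton X-100; 5.3 nM AmpC reagent; cpd preinc 15 min RT; nitrocefin (800 uM stock) to start; A480 q20 s × 4 min; Activity was normalised to no-enzyme and no-compound control wells.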
AmpC inh detg: AmpC beta-lactamase inhibition with detergent present; AID 485294; 370,000 compounds, 0.041% hits; Potency, µM (doses to about 114 µM), inactives show at the top dose activity change, negative = inhibition, actives largely listed as inhibitors; P00811; AmpC hydrolysis of nitrocefin, absorbance 480 nm, 0.01% Triton;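 also: potency is read from the fitted curve at half-maximal effect; 0% = no-compound wells and -100% = no-enzyme wells; nearly all actives have a fitted effect of over 25% in size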
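20 mM phosphate pH 7.0 + 0.01% (detergent screen) or 0.0001% Triton X-100; 5.3 nM AmpC reagent; cpd preinc 15 min RT; nitrocefin (800 uM stock) to start; A480 q20 s × 4 min; Activity was normalised to no-enzyme and no-compound control wells.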
AMA1 RON2 block: disrupts binding of P. falciparum AMA1 to RON2 | AlphaScreen AMA1-biotinylated RON2 peptide binding | Potency, µM (top dose mostly 58.2 µM), for inactives: top-dose activity change, negative = inhibition, hits mostly inhibitors | 360,000 compounds, 0.2% hits | AID 720542;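 also: potency is read from the fitted curve at half-maximal effect; 0% = vehicle wells and -100% = peptide control; nearly all actives have a fitted effect of over 45% in size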
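AMA1 (3D7) with his tag at 25 nM final met compounds first, then biotinylated RON2 peptide at 25 nM; detection used donor plus acceptor beads, 10 µg/mL apiece, read by AlphaScreen after 30 min at room temperature.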
SARS PLP yeast: blocks SARS-CoV papain-like protease in a yeast assay. 330,000 compounds, 0.19% hits. AID 485353. S. cerevisiae expressing SARS-CoV PLpro, growth rescue. Potency, µM (highest dose often 32.9 µM), without a hit: at the highest dose activity, positive = growth rescue, most hits filed as activators; calls by dose curve; also: potency is read from the fitted curve at half-maximal effect; 0% is about no effect; nearly all actives have a fitted effect of over 55% in size
* hit, by the source's call; ? = inconclusive; / = no result given. Unless noted, calls follow the shape of the dose curve; as a rule, active = well fitted curve in the direction sought with a large enough effect; inconclusive = small, poorly fitted or top-dose-only effect, or another doubt; inactive = no such curve, though single readings can be large; an effect the other way counts as inactive or inconclusive.

SMILES	CHX counter	Shiga toxin inh	AmpC inh no detg	AmpC inh detg	AMA1 RON2 block	SARS PLP yeast
O=C(NC1CCCCCCC1)c1cccc(Cl)c1	40.5*	64.1*	-26.1%	-5.2%	4.4%	-3.3%
COc1ccc2oc(C(=O)NCC3CCCO3)c(C)c2c1 (centres undefined)	64.9*	98.2*	3.4%	0.0%	-10.8%	5.1%
O=C(N/N=C/c1cc2c(cc1Br)OCO2)c1c[nH]c2ccccc12	13.2	65.6	-57.2%	3.2%	-2.8%	-0.8%
COc1ccc(CN2CCn3ncc(C(=O)Nc4cccc(C)c4)c3C2=O)cc1	16.3*	67.8	-16.4%	6.9%	22.3%	6.1%
COc1ccc(NC(=O)Cn2cc(S(=O)(=O)c3ccccc3)c(=O)c3cc(C)ccc32)cc1Cl	/	/	/	-1.4%	/	/
CCOC(=O)COn1c(=O)c(-c2ccc(F)cc2)[n+]([O-])c2ccccc21	-4.1	-1.0	-8.5%	-10.9%	3.1%	1.6%
O=C(Nc1ccon1)c1ccccc1Cl	18.7	30.3	-15.3%	?	-2.7%	-3.1%
COCCn1cnnc1SCC(=O)Nc1cccc(S(=O)(=O)N(C)c2ccccc2)c1	4.7	0.7	52.8%	-10.1%	-17.2%	0.3%
CNC(=S)Nc1cccc2[nH]ncc12	1.1	-2.9	-14.3%	-12.4%	-7.3%	2.2%
O=C(c1cc2ccccc2oc1=O)N(Cc1ccc2c(c1)OCO2)Cc1ccco1	8.4	109.7*	-25.8%	?	-25.8%	-4.8%
NC(=O)c1cccnc1Sc1ccc(Cl)cc1	-2.5	-2.9	-5.2%	?	-22.5%	9.5%
COc1c(O)c(O)c2oc(-c3ccccc3)cc(=O)c2c1OC	-2.4	-2.7	-18.1%	5.9%	50.3%	0.3%
COc1ccc2oc(=O)c(-c3nc4ccccc4o3)cc2c1	25.0*	66.4*	-29.1%	?	1.4%	-17.4%
C/C(=N\NS(=O)(=O)c1ccc(C)cc1)c1ccc(C)s1	2.0	-13.8	-36.2%	0.6%	4.1%	-4.9%
Cc1cc(NC(=O)COc2ccccc2)ccc1Cl	49.8*	107.1*	-31.2%	-1.3%	21.7%	-2.8%
COC(=O)N1N=C(c2ccccc2)CC1(O)C(F)(F)F (centres undefined)	38.6*	105.6*	0.1%	2.9%	-3.0%	2.8%
Cc1cc(C(=O)Nc2cc(C)on2)on1	-2.7	16.1	-5.6%	-6.1%	-0.4%	0.4%
Nc1nc(CSC(=S)N2CCOCC2)nc(Nc2ccccc2)n1	54.1*	94.5*	-15.4%	4.5%	-9.1%	21.4%
O=C(c1cc2cc(Br)ccc2s1)N1CCOCC1	21.2*	31.5	-5.8%	-11.4%	0.2%	-2.9%
O=C(Nc1ccc(Cl)cn1)c1cc2c(s1)-c1ccccc1OC2	16.5*	34.4	-22.7%	-4.9%	47.8%	-0.7%
O=C(CN1C(=O)C2C3C=CC(C3)C2C1=O)OCC(=O)c1ccccc1 (centres undefined)	21.0*	37.4*	-8.9%	1.4%	-15.0%	5.9%
Cc1cc(O)ccc1N/C=C/c1onc(C)c1[N+](=O)[O-]	38.7*	64.4*	-22.1%	-2.5%	2.7%	-2.4%
CN(C(=O)c1ccc(NC(=O)Cc2ccc(NC(=O)C3CCCN(C(=O)C4CCCC4)C3)cc2)cc1)C1CCCC1 (centres undefined)	/	/	/	/	3.9%	/
CC(C)CC(=O)NC(=S)Nc1ccccn1	26.0*	44.1	1.6%	0.8%	-0.3%	?
CCOc1cc(Br)c(COc2ccc(C)nc2[N+](=O)[O-])cc1OCC	-3.5	-1.2	53.2%	1.1%	-21.8%	-3.7%
CCn1c(C)cc(/C=C2/NC(=O)N(c3ccccc3)C2=O)c1C	42.6*	97.0*	23.5%	2.6%	-3.6%	-2.2%
NC(=O)c1cc2ccccc2o/c1=N/NC(=O)c1cccs1	40.4	29.8	-26.0%	8.2%	93.7%	-1.7%
Cc1cccc(C)c1NC(=O)COC(=O)c1ccc2[nH]c3c(c2c1)CCCC3	1.4	-2.1	-15.8%	-2.9%	17.5%	-0.1%
CCc1nc2sccc2c(=O)n1N	-1.1	18.1	-13.5%	4.4%	-4.0%	-0.5%
N#Cc1c(NC(=O)CCCC(=O)O)sc2c1CCCCC2	34.4*	111.8*	-3.9%	0.9%	0.5%	5.4%
